Test results reported in the supplement of paper PMC10849652.
About 7,900 targets were measured; listed, in parts, are those with a hit and a random draw of the rest. About 0.6% of all pairs of compound and target were hits.

How the values were obtained:
Experiment in all cases: log2 fold change, soluble protein after heating vs DMSO (PISA); higher = thermal stabilisation; K562 cells, 10 uM, 30 min; active = over 0.2 and 3.5 SD of the protein, either way, in both replicates (recomputed)
IRAK-1-4 Inhibitor I = compound: C1COCCN1CCN2C3=CC=CC=C3N=C2NC(=O)C4=CC(=CC=C4)[N+](=O)[O-] [IRAK-1-4 Inhibitor I]
Outline: (§1)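 Soluble protein was quantified by TMTpro 16plex LC-MS/MS after channel sums were equalised. It was obtained as the supernatant after 21,000xg for 90 min from pooled aliquots of K562 cells (2×10^6 cells/mL, 10 μM compound, 30 min) heated for 3 min across 48°C-58°C and extracted in PBS with 0.5% NP-40 at 4°C. Thermal stability values are relative to control samples and come from duplicates. They are given as log2 fold changes.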

ibrutinib = compound: C=CC(=O)N1CCC[C@@H](n2nc(-c3ccc(Oc4ccccc4)cc3)c3c(N)ncnc32)C1 [ibrutinib]
Outline: as §1

[1] = compound: CC(=O)c1cnc2ccc(-c3cc(Cl)c(O)c(Cl)c3)nc2c1N[C@H]1CC[C@H](CN(C)C)CC1
Outline: as §1

ralimetinib = compound: CC(C)(C)Cn1c(N)nc2ccc(-c3[nH]c(C(C)(C)C)nc3-c3ccc(F)cc3)nc21 [ralimetinib]
Outline: as §1

[2] = compound: CC(C)(O)CC(=O)NCCn1ccc2ncnc(Nc3ccc(Oc4cccc(C(F)(F)F)c4)c(Cl)c3)c21
Outline: as §1

[3] = compound: CC(C)C1=C2N=C(C=C(N2N=C1)NCC3=CC=CC=C3)NCCCCCCN
Outline: as §1

[4] = compound: CC(C)C[C@@H](C=O)NC(=O)[C@H](CC(C)C)NC(=O)[C@H](CC(C)C)NC(=O)OCc1ccccc1
Outline: as §1

pinometostat = compound: CC(C)N(C[C@H]1O[C@@H](n2cnc3c(N)ncnc32)[C@H](O)[C@@H]1O)[C@H]1C[C@@H](CCc2nc3cc(C(C)(C)C)ccc3[nH]2)C1 [pinometostat]
Outline: as §1

[5] = compound: CC1=C(C(CC(=O)N1)C2=CC=C(C=C2)C(F)(F)F)C(=O)NC3=C(C=C4C(=C3)C=NN4)F
Outline: as §1

[6] = compound: CC1=C(C2=C(C=C1)C(=O)C3=CC=CC=C3N2CCCN)C
Outline: as §1

[7] = compound: CC1=C(C=C(C=C1)NC(=O)C2=CC(=CC=C2)C(C)(C)C#N)NC3=CC4=C(C=C3)N=CN(C4=O)C
Outline: as §1

[8] = compound: CC1=C(C=C(C=C1)NC(=O)C2=CC(=CC=C2)N(C)C)NC(=O)C3=CC=C(C=C3)O
Outline: as §1

[9] = compound: CC1=CC=C(C=C1)SC2=C3C=C(SC3=CN=C2)C(=O)N
Outline: as §1

[10] = compound: CC1=NC(=CC=C1)C2=C(N=C(N2)C(C)(C)C)C3=CC4=NC=CN=C4C=C3
Outline: as §1

Nexturastat A = compound: CCCCN(Cc1ccc(C(=O)NO)cc1)C(=O)Nc1ccccc1 [Nexturastat A]
Outline: as §1

vemurafenib = compound: CCCS(=O)(=O)Nc1ccc(F)c(C(=O)c2c[nH]c3ncc(-c4ccc(Cl)cc4)cc23)c1F [vemurafenib]
Outline: as §1

[11] = compound: CCCS(=O)(=O)Nc1ccc(F)c(C(=O)c2c[nH]c3ncc(Cl)cc23)c1F
Outline: as §1

[12] = compound: CCCc1cc(C)[nH]c(=O)c1CNC(=O)c1cc(-c2ccnc(N3CCN(C)CC3)c2)cc2c1cnn2C(C)C
Outline: as §1

givinostat = compound: CCN(CC)Cc1ccc2cc(COC(=O)Nc3ccc(C(=O)NO)cc3)ccc2c1 [givinostat]
Outline: as §1

barasertib = compound: CCN(CCCOc1ccc2c(Nc3cc(CC(=O)Nc4cccc(F)c4)[nH]n3)ncnc2c1)CCOP(=O)(O)O [barasertib]
Outline: as §1

Measured: log2 fold change

MRPL46 (UniProt Q9H2W6)
inactive: IRAK-1-4 Inhibitor I -0.069 | ibrutinib -0.012 | [1] 0.077 | ralimetinib 0.029 | [2] -0.008 | [3] -0.073 | [4] 0.064 | pinometostat 0.03 | [5] -0.004 | [6] -0.026 | [7] 0.061 | [8] -0.044 | [9] -0.009 | [10] -0.064 | Nexturastat A 0.076 | vemurafenib -0.061 | [11] -0.006 | [12] 0.009 | givinostat -0.003 | barasertib -0.008

MRPS18B (UniProt Q9Y676)
inactive: IRAK-1-4 Inhibitor I -0.026 | ibrutinib 0.103 | [1] -0.096 | ralimetinib -0.022 | [2] -0.025 | [3] -0.043 | [4] 0.137 | pinometostat -0.005 | [5] 0.056 | [6] -0.068 | [7] -0.036 | [8] -0.165 | [9] -0.08 | [10] 0.009 | Nexturastat A 0.031 | vemurafenib -0.074 | [11] 0 | [12] -0.081 | givinostat 0.075 | barasertib -0.017

NCAPD2 (UniProt Q15021)
inactive: IRAK-1-4 Inhibitor I -0.101 | ibrutinib -0.067 | [1] 0.097 | ralimetinib 0.048 | [2] -0.151 | [3] -0.208 | [4] 0.054 | pinometostat 0.039 | [5] -0.012 | [6] -0.036 | [7] 0.057 | [8] -0.032 | [9] 0.012 | [10] -0.013 | Nexturastat A 0.058 | vemurafenib 0.119 | [11] 0.041 | [12] 0.101 | givinostat 0.077 | barasertib 0.03

MMS19 isoform 8 (UniProt Q96T76)
inactive: IRAK-1-4 Inhibitor I -0.141 | ibrutinib -0.029 | [1] -0.028 | ralimetinib 0.078 | [2] -0.082 | [3] -0.216 | [4] 0.006 | pinometostat 0.084 | [5] -0.018 | [6] 0.011 | [7] -0.022 | [8] -0.029 | [9] 0 | [10] 0.067 | Nexturastat A 0.051 | vemurafenib 0.047 | [11] 0.1 | [12] 0.061 | givinostat -0.061 | barasertib 0.063

MTOR (UniProt P42345)
inactive: IRAK-1-4 Inhibitor I -0.029 | ibrutinib -0.03 | [1] 0.183 | ralimetinib 0.011 | [2] -0.084 | [4] -0.002 | pinometostat 0.046 | [5] -0.044 | [6] 0.014 | [7] -0.033 | [8] -0.05 | [9] 0.02 | [10] -0.006 | Nexturastat A 0.009 | vemurafenib 0.024 | [11] 0.071 | [12] 0.008 | givinostat 0.038 | barasertib 0.059
active: [3] -0.288

NANS (UniProt Q9NR45)
Sequence of UniProt Q9NR45 (Q9NR45 whole entry, looked up): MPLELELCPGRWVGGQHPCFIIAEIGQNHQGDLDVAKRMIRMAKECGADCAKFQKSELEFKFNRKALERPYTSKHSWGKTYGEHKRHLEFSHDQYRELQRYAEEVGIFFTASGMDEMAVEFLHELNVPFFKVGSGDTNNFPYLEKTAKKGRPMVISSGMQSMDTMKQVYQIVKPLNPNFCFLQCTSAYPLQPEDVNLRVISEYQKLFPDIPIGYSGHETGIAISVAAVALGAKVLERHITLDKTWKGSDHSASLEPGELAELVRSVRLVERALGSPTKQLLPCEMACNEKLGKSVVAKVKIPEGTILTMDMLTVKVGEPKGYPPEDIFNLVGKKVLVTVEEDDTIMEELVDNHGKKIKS
inactive: IRAK-1-4 Inhibitor I 0.091 | ibrutinib -0.034 | [1] -0.01 | ralimetinib 0.015 | [2] -0.043 | [3] -0.006 | [4] -0.036 | pinometostat 0 | [5] 0.033 | [6] 0.065 | [7] 0.063 | [8] -0.02 | [9] 0.035 | [10] 0.007 | Nexturastat A -0.196 | vemurafenib -0.001 | [11] 0.026 | [12] 0.007 | givinostat -0.025 | barasertib 0.01

MRPS24 (UniProt Q96EL2)
inactive: IRAK-1-4 Inhibitor I -0.048 | ibrutinib 0.009 | [1] -0.071 | ralimetinib -0.086 | [2] -0.094 | [3] -0.159 | [4] 0.051 | pinometostat 0.002 | [5] -0.031 | [6] -0.227 | [7] -0.01 | [8] -0.037 | [9] 0.047 | [10] -0.003 | Nexturastat A 0.095 | vemurafenib -0.065 | [11] 0.057 | [12] -0.016 | givinostat -0.035 | barasertib -0.024

OSTM1 (UniProt Q86WC4)
Sequence of UniProt Q86WC4 (Q86WC4 whole entry, looked up): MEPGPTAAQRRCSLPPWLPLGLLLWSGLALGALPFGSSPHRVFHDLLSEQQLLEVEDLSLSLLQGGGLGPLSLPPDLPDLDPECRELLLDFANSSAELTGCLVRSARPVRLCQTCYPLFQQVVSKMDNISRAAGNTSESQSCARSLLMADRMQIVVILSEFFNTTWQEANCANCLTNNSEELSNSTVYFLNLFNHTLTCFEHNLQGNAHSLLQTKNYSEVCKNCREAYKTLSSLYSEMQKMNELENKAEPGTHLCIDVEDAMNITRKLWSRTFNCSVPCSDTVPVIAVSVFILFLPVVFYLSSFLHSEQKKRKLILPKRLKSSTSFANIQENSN
inactive: IRAK-1-4 Inhibitor I 0.05 | ibrutinib -0.006 | [1] 0.013 | ralimetinib 0.042 | [2] -0.081 | [3] -0.041 | [4] 0.079 | pinometostat -0.056 | [5] 0.015 | [6] -0.024 | [7] -0.051 | [8] -0.047 | [9] 0 | [10] 0.056 | Nexturastat A -0.033 | vemurafenib 0.017 | [11] 0.093 | [12] -0.03 | givinostat 0.146 | barasertib -0.023

MUL1 (UniProt Q969V5)
Sequence of UniProt Q969V5 (Q969V5 whole entry, looked up): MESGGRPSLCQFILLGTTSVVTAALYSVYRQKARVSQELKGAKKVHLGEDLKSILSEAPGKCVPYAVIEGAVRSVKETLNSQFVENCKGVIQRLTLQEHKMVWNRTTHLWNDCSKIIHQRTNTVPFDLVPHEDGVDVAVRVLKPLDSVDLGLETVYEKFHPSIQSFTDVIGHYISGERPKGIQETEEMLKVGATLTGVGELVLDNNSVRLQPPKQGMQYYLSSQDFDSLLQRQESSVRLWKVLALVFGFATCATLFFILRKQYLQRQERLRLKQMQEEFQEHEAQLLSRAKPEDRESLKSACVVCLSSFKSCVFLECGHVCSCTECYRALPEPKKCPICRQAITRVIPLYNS
inactive: IRAK-1-4 Inhibitor I 0.009 | ibrutinib 0.009 | [1] -0.113 | ralimetinib -0.008 | [2] -0.068 | [3] -0.004 | [4] 0.027 | pinometostat 0.021 | [5] -0.016 | [6] -0.01 | [7] -0.061 | [8] -0.015 | [9] 0.01 | [10] -0.004 | Nexturastat A -0.022 | vemurafenib -0.039 | [11] 0.024 | [12] 0.11 | givinostat 0.005 | barasertib 0.005

NAA11 (UniProt Q9BSU3)
Sequence of UniProt Q9BSU3 (Q9BSU3 whole entry, looked up): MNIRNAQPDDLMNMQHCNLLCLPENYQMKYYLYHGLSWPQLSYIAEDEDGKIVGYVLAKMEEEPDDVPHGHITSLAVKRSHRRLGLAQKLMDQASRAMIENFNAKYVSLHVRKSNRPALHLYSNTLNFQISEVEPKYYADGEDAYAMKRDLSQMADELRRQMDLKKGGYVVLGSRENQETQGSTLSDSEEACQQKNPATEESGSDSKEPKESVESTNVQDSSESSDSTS
inactive: IRAK-1-4 Inhibitor I 0.035 | ibrutinib 0.049 | [1] -0.102 | ralimetinib -0.024 | [2] -0.042 | [3] -0.075 | [4] 0.072 | pinometostat -0.131 | [5] -0.007 | [6] 0 | [7] -0.375 | [8] 0.006 | [9] 0.06 | [10] 0.021 | Nexturastat A -0.016 | vemurafenib 0.145 | [11] -0.067 | [12] 0.047 | givinostat 0 | barasertib -0.027

NOP56 (UniProt O00567)
Sequence of UniProt O00567 (O00567 whole entry, looked up): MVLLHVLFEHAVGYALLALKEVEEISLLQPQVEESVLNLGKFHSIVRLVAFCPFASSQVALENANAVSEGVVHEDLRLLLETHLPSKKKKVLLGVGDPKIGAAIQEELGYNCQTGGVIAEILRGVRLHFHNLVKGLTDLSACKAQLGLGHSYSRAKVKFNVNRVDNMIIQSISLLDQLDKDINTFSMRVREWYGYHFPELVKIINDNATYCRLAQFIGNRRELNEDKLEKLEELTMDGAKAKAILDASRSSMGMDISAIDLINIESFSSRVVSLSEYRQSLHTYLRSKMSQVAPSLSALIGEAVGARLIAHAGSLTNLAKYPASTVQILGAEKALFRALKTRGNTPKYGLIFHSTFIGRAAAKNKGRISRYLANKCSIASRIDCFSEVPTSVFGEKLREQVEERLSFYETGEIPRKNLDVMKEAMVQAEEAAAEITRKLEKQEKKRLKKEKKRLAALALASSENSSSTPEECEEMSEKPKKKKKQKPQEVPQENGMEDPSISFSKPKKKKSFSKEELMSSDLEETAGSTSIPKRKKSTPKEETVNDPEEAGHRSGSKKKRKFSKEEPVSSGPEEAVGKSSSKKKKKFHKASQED
inactive: IRAK-1-4 Inhibitor I -0.03 | ibrutinib 0.025 | [1] 0.015 | ralimetinib 0.082 | [2] 0.108 | [3] 0.202 | [4] 0.234 | pinometostat 0.198 | [5] 0.086 | [6] 0.187 | [7] -0.024 | [8] -0.001 | [9] -0.149 | [10] -0.136 | Nexturastat A 0.127 | vemurafenib -0.018 | [11] -0.065 | [12] 0.003 | givinostat 0.096 | barasertib -0.076

MKRN2 (UniProt Q9H000)
Sequence of UniProt Q9H000 (Q9H000 whole entry, looked up): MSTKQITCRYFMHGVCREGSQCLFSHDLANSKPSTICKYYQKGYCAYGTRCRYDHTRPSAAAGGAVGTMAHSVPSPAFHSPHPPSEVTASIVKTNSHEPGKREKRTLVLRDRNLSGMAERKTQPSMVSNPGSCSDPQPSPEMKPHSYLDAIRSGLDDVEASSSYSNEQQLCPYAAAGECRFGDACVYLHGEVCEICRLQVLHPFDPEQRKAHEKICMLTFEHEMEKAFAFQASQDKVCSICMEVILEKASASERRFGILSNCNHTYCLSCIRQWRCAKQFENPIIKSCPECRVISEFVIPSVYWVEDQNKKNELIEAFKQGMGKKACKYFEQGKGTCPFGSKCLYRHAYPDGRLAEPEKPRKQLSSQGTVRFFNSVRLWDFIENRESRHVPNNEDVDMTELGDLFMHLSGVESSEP
inactive: IRAK-1-4 Inhibitor I -0.063 | ibrutinib 0.026 | [1] -0.137 | ralimetinib 0.034 | [2] 0.017 | [3] 0.032 | [4] 0.089 | pinometostat 0.094 | [5] -0.017 | [6] -0.064 | [7] 0.147 | [8] 0.059 | [9] -0.002 | [10] 0.086 | Nexturastat A 0.091 | vemurafenib 0.095 | [11] 0.035 | [12] -0.045 | givinostat 0.083 | barasertib -0.098

PAFAH1B2 (UniProt P68402)
Sequence of UniProt P68402 (P68402 whole entry, looked up): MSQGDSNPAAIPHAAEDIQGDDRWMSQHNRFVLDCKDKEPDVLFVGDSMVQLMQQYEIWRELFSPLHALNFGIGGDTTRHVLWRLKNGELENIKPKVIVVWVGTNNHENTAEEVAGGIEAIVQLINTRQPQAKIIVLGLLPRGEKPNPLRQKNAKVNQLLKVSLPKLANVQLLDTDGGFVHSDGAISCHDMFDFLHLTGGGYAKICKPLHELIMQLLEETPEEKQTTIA
active: [2] -0.436
inactive: IRAK-1-4 Inhibitor I 0.013 | ibrutinib 0.017 | [1] -0.016 | ralimetinib 0.038 | [3] 0.012 | [4] -0.033 | pinometostat 0.016 | [5] 0.027 | [6] 0.005 | [7] 0.064 | [8] 0.005 | [9] -0.106 | [10] -0.046 | Nexturastat A -0.157 | vemurafenib 0.083 | [11] -0.135 | [12] -0.355 | givinostat 0.042 | barasertib 0.046

NUP210 (UniProt Q8TEM1)
Sequence of UniProt Q8TEM1 (Q8TEM1 whole entry, looked up): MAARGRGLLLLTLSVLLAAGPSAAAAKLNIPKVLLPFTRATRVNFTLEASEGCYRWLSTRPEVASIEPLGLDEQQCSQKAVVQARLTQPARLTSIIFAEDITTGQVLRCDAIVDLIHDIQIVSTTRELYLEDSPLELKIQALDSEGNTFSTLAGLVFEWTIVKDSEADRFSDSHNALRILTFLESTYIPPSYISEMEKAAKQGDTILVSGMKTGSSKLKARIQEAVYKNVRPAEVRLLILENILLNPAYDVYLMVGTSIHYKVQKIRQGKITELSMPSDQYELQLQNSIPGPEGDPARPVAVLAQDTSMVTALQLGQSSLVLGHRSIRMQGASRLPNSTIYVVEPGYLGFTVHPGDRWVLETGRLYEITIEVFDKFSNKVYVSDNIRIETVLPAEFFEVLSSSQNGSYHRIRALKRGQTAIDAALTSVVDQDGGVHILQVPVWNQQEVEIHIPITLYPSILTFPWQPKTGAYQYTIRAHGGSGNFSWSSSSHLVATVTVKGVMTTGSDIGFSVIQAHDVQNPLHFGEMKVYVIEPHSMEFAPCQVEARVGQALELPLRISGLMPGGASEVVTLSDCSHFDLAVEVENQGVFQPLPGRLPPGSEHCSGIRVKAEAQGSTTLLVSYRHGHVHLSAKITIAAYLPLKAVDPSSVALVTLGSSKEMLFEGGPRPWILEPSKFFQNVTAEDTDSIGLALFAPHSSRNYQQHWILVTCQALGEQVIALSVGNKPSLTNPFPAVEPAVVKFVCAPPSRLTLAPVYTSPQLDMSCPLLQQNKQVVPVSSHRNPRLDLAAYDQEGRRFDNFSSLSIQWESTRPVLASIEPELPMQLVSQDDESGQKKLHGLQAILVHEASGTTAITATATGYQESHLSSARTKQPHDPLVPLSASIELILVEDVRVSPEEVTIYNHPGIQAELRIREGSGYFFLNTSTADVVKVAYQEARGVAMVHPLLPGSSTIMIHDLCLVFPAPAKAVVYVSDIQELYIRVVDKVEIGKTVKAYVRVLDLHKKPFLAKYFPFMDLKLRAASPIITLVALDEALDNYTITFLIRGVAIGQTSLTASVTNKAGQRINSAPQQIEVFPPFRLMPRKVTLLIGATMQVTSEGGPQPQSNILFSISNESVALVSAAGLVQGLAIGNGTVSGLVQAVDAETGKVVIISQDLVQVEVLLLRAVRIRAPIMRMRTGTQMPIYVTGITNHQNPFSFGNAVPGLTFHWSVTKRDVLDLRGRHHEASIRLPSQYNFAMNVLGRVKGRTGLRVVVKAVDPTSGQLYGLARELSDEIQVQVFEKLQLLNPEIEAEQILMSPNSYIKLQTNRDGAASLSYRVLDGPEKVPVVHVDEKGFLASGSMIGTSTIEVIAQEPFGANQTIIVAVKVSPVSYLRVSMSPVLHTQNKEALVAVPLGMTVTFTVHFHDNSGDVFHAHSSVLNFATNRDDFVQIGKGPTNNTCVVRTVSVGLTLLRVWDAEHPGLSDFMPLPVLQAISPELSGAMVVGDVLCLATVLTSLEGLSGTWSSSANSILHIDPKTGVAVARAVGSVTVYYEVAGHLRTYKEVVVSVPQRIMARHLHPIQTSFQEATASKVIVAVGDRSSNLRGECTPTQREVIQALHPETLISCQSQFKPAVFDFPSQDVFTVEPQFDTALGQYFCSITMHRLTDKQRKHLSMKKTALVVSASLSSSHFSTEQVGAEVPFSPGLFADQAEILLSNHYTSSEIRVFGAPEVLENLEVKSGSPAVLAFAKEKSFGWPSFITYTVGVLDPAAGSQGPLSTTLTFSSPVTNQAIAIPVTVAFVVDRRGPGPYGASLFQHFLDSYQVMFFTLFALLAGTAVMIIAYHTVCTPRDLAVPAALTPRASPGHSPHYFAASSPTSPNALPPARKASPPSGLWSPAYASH
active: [3] -0.52
inactive: IRAK-1-4 Inhibitor I 0.005 | ibrutinib -0.025 | [1] -0.038 | ralimetinib -0.069 | [2] -0.176 | [4] -0.007 | pinometostat 0.001 | [5] 0.026 | [6] 0.047 | [7] -0.029 | [8] 0.052 | [9] 0.084 | [10] 0.035 | Nexturastat A -0.08 | vemurafenib -0.002 | [11] 0.058 | [12] -0.05 | givinostat -0.017 | barasertib 0.029

NAA38 isoform 2 (UniProt Q9BRA0)
Sequence of UniProt Q9BRA0 (Q9BRA0 whole entry, looked up): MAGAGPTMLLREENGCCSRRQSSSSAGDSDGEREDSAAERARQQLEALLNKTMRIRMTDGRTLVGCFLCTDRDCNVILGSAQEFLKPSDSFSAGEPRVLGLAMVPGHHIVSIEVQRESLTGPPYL
active: [3] -0.397
inactive: IRAK-1-4 Inhibitor I 0.047 | ibrutinib -0.021 | [1] -0.034 | ralimetinib 0.02 | [2] -0.095 | [4] -0.001 | pinometostat 0.035 | [5] 0.051 | [6] -0.01 | [7] 0.018 | [8] 0.041 | [9] 0.018 | [10] -0.044 | Nexturastat A 0.052 | vemurafenib 0.094 | [11] 0.042 | [12] -0.129 | givinostat 0.066 | barasertib -0.025

NSMCE4A (UniProt Q9NXX6)
Sequence of UniProt Q9NXX6 (Q9NXX6 whole entry, looked up): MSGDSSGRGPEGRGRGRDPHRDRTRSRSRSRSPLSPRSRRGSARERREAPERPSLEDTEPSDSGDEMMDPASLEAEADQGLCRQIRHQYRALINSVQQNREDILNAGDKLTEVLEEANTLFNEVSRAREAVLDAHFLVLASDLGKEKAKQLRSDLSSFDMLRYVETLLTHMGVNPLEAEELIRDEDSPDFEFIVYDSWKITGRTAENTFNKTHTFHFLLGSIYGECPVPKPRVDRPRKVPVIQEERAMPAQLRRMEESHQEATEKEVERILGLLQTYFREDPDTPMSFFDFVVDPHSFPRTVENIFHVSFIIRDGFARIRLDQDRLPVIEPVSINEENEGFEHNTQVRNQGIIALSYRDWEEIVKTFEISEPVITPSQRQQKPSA
inactive: IRAK-1-4 Inhibitor I 0.077 | ibrutinib -0.116 | [1] -0.059 | ralimetinib 0.051 | [2] 0.003 | [3] 0.252 | [4] 0.008 | pinometostat 0 | [5] -0.052 | [6] -0.124 | [7] 0 | [8] 0.022 | [9] -0.035 | [10] -0.053 | Nexturastat A 0.037 | vemurafenib 0.088 | [11] -0.041 | [12] -0.016 | givinostat -0.072 | barasertib 0.196
